# Results filed as inconclusive are left out. Activity calls are given as the source filed them. The call rests on the fitted dose curve; in most records, active means well fitted cell-killing curve with a large enough effect; inconclusive means small, poorly fitted or top-dose-only effect, or effect the other way; inactive means no such curve, though single readings can be large or run the other way.
# Test: Quantitative High-Throughput drug screen in 47 multiple myeloma cell lines against the NCATS MIPE library collection: MOLP8_DSMZ cell viability assay (AID 1918977); further: nearly all actives have a fitted effect of over 45% in size
# Settings: MOLP8 myeloma viability, CellTiter-Glo ATP luminescence, 48 h; series mostly up to 45.8 µM
# Description: PI: Beverly A. Mock Ph.D.
# Laboratory of Cancer Biology and Genetics,
# Center for Cancer Research, National Cancer Institute,
# National Institute of Health, Bethesda, Maryland
# Drug resistance and disease progression are common in multiple myeloma (MM) patients, underscoring the need for new therapeutic combinations. […] We hypothesized that effective combinations would reduce MYC expression and enhance p16 activity. […] These preclinical data identify potentially useful drug combinations for evaluation in drug-resistant MM and reveal potential mechanisms of combined drug sensitivity.
# Described herein is the primary MIPE qHTS used to cherrypick compounds. Validated compounds were then further tested for potential synergistic activiy.
# [1] Peat TJ, Gaikwad SM, Dubois W, Gyabaah-Kessie N, Zhang S, Gorjifard S, Phyo Z, Andres M, Hughitt VK, Simpson RM, Miller MA, Girvin AT, Taylor A, Williams D, D'Antonio N, Zhang Y, Rajagopalan A, Flietner E, Wilson K, Zhang X, Shinn P, Klumpp-Thomas C, McKnight C, Itkin Z, Chen L, Kazandijian D, Zhang J, Michalowski AM, Simmons JK, Keats J, Thomas CJ, Mock BA. Drug combinations identified by high-throughput screening promote cell cycle transition and upregulate Smad pathways in myeloma. Cancer Lett. 2023 Aug 1;568:216284. doi: 10.1016/j.canlet.2023.216284. Epub 2023 Jun 24. PMID: 37356470; PMCID: PMC10408729.
# SEQUENCE No. (e.g., 1, 2, 3, etc.); […] (e.g., Cells, Incubation, Reagent, etc.); VALUE and DESCRIPTION.
# 1; Cells; 5 uL; white, solid bottom 1536-well Greiner assay plate.
# 2; Compounds; 23 nL; Kalypsis pin tool (Wako USA) equipped with a 1536-well pin head to transfer to the assay plates.
# 3; Incubation; 48 hours; 37C incubation.
# 4; Reagent;5uL; CellTiter Glo (Promega).
# 5; Detector; 425V; Luminescence; Viewlux PerkinElmer.
# NOTES (numbers refer to Sequence numbers above)
# 1. The cell-based screening methods employed in this study were like those previously published. Briefly, the corresponding myeloma cell lines were screened in 1,536-well plates with 500 cells, 5-uL per well for inhibition of cell viability (assessed by measuring ATP levels with CellTiterGlo).
# 2. NCATS MIPE 4.0 library of approved and investigational drugs were added using the Kalypsis pin tool. Wells treated with DMSO only for 100% viability and media only for 0% viability were used as controls.
# 3. The assay plates were covered and incubated for 48 hours in a 37C, 5% CO2 incubator with controlled humidity.
# 4. After 48 hours, CellTilter-GloTM luminescent substrate mix (Promega) reagent was added to the assay plate and plates we incubated for 5 min at room temperature.
# 5. Signal was measured as median relative luminescence units on a ViewLux (PerkinElmer) multiplate reader.
# [1] Heske CM, Davis MI, Baumgart JT, Wilson K, Gormally MV, Chen L, Zhang X, Ceribelli M, Duveau DY, Guha R, Ferrer M, Arnaldez FI, Ji J, Tran HL, Zhang Y, Mendoza A, Helman LJ, Thomas CJ. Matrix Screen Identifies Synergistic Combination of PARP Inhibitors and Nicotinamide Phosphoribosyltransferase (NAMPT) Inhibitors in Ewing Sarcoma. Clin Cancer Res. 2017 Dec 1;23(23):7301-7311. doi: 10.1158/1078-0432.CCR-17-1121. Epub 2017 Sep 12. PMID: 28899971; PMCID: PMC6636827.
# Potency means the concentration at half of the fitted maximal effect.
Compound,Potency,viability (% of control)
CN(C)CC(=O)N1CCC(c2ccc(NC(=O)c3ncc(C#N)[nH]3)c(C3=CCCCC3)c2)CC1,5260 nM (active),
CCN(CC)Cc1ccc2cc(COC(=O)Nc3ccc(C(=O)NO)cc3)ccc2c1,372 nM (active),
O=C(O)C(=O)Nc1cccc(C2=NN=N[N]2)c1,inactive,
CC(C)(C)[C@H](NC(=O)c1ccc(N)c(Cl)c1)C(=O)N1CCC[C@@H]1C(=O)N[C@H](C#N)CC(=O)O,,110% [at 3.51 µM] (inactive)
CCNC(=O)c1cc2c(-c3cc(OCCN4CCCC4)c(Cl)cc3Cl)nc(N)nc2s1,743 nM (active),
CC(C(C)N1CC(=O)NC(=O)C1)N1CC(=O)NC(=O)C1 (stereo not given),10.5 nM (active),
CCCCCCCCCCCCCCCC(=O)OC[C@@H](NC(=O)C(Cl)Cl)[C@H](O)c1ccc([N+](=O)[O-])cc1,inactive,
COC1=C2C[C@@H](C)C[C@H](OC)[C@@H](O)[C@@H](C)C=C(C)[C@H](OC(N)=O)[C@@H](OC)C=CC=C(C)C(=O)NC(=CC1=O)C2=O,41.8 nM (active),
CN(N=O)C(=O)N[C@H]1C(O)OC(CO)[C@@H](O)[C@H]1O (stereo not given in full),inactive,
CCCNS(=O)(=O)Nc1ncnc(OCCOc2ncc(Br)cn2)c1-c1ccc(Br)cc1,inactive,
CS[C@H]1SC[C@@H]2C(=O)N(C)[C@H](C(C)C)C(=O)OC[C@H](NC(=O)c3cnc4ccccc4n3)C(=O)N[C@H](C)C(=O)N(C)[C@@H]1C(=O)N(C)[C@H](C(C)C)C(=O)OC[C@H](NC(=O)c1cnc3ccccc3n1)C(=O)N[C@H](C)C(=O)N2C,4.7 nM (active),
c1ccc2c(Oc3nc(Nc4ccc(N5CCOCC5)cc4)c4ncn(C5CCCCC5)c4n3)cccc2c1,inactive,
CCc1c(O)cc(O)c(C(=O)c2ccc(OCCN3CCOCC3)c(OC)c2)c1CC(=O)N(CCOC)CCOC,662 nM (active),
CC(=O)NCC(=O)N1[C@H]2CC[C@H]1c1cc(Nc3ncc(C(F)(F)F)c(NC4CCC4)n3)ccc12,2640 nM (active),
Oc1cc(-c2nc(-c3ccccc3)[nH]c2-c2ccncc2)ccc1Cl,16600 nM (active),
CCN(C(=O)c1c(O)c2c(Cl)cccc2n(C)c1=O)c1ccccc1,inactive,
COC[C@H](NC(=O)c1cnc(C)s1)C(=O)N[C@@H](COC)C(=O)N[C@@H](Cc1ccccc1)C(=O)[C@@]1(C)CO1,46.9 nM (active),
C[N+]1(C)[C@@H]2C[C@@H](OC(=O)C(O)(c3cccs3)c3cccs3)C[C@H]1[C@@H]1O[C@@H]12,inactive,
CN1CCCN(C(=O)c2cccc(-c3ccc(C=C4C(=O)Nc5ccc(Cl)cc54)o3)c2)CC1,4180 nM (active),
CC(=O)O[C@@]12CO[C@H]1C[C@H](O)[C@@]1(C)C(=O)[C@H](O)C3=C(C)[C@@H](OC(=O)C(O)[C@@H](NC(=O)OC(C)(C)C)c4ccccc4)C[C@@](O)([C@@H](OC(=O)c4ccccc4)[C@@H]21)C3(C)C (stereo not given in full),inactive,

Compound,Potency,viability (% of control)
CCCCC(=O)O[C@]1(C(=O)CO)[C@@H](C)C[C@H]2[C@@H]3CCC4=CC(=O)C=C[C@]4(C)[C@@]3(F)[C@@H](O)C[C@@]21C,526 nM (active),
CC[C@@]1([C@@H]2O[C@@H]([C@H]3O[C@@](O)(CO)[C@H](C)C[C@H]3C)C[C@H]2C)CC[C@H]([C@]2(C)CC[C@]3(C[C@H](O)[C@@H](C)[C@@H]([C@@H](C)[C@@H](OC)[C@H](C)C(=O)O)O3)O2)O1,204 nM (active),
CC(=O)O[C@H]1C[C@@H]2CC[C@H]3[C@H]4C[C@H]([N+]5(C)CCCCC5)[C@@H](OC(C)=O)[C@@]4(C)CC[C@@H]3[C@@]2(C)C[C@H]1N1CCCCC1,inactive,
Cn1cc(-c2ccc3ncc(Cc4ccc5ncccc5c4)n3n2)cn1,inactive,
COc1cc2ncnc(Nc3cccc(Br)c3)c2cc1OC,20900 nM (active),
CC(C)(O)Cn1c(NC(=O)c2ccc(-c3cn[nH]c3)s2)nc2cc(CN3CCOCC3)ccc21,1180 nM (active),
C[C@@H]1[C@H](C)CC[C@]2(C(=O)O)CC[C@]3(C)C(=CC[C@@H]4[C@@]5(C)C[C@@H](O)[C@H](O)[C@@](C)(CO)[C@H]5CC[C@]43C)[C@@H]12,inactive,
C=CC(=O)Nc1cc(NC(=O)c2ccc(C)c(NC(=O)c3ccno3)c2)cc(C(F)(F)F)c1,18700 nM (active),
COc1ccc2c(c1OC)C(=O)OC2[C@H]1c2c(cc3c(c2OC)OCO3)CCN1C (stereo not given in full),6620 nM (active),
CN(C)c1ccc2cc(C(=O)N[C@@H](CCCN=C(N)CCl)C(=O)NCc3ccccc3)ccc2c1,9350 nM (active),
Cc1cncc2cccc(S(=O)(=O)N3CCCN(C(=O)CN)C[C@@H]3C)c12,inactive,
CC(=O)O[C@H]1C[C@@H]2CC[C@H]3[C@H]4C[C@H]([N+]5(C)CCCCC5)[C@@H](OC(C)=O)[C@@]4(C)CC[C@@H]3[C@@]2(C)C[C@H]1[N+]1(C)CCCCC1,inactive,
OC[C@@H](O)[C@@H](O)[C@H](O)[C@@H](O)CO,inactive,
C[C@@H](Oc1ccc2[nH]nc(C=Cc3cnn(CCO)c3)c2c1)c1c(Cl)cncc1Cl,469 nM (active),
C[C@](Cc1c[nH]c2ccccc12)(NC(=O)OC1C2CC3CC(C2)CC1C3)C(=O)NC[C@H](NC(=O)CCC(=O)O)c1ccccc1 (stereo not given in full),inactive,
O=C1c2c(O)cccc2[C@@H]([C@@H]2O[C@H](CO)[C@@H](O)[C@H](O)[C@H]2O)c2cc(CO)cc(O)c21,inactive,
CC(C)[C@H](CO)Nc1nc(Nc2cccc(Cl)c2)c2ncn(C(C)C)c2n1,18700 nM (active),
Cn1cc(CNCC2CCN(c3ncc(C(=O)NO)cn3)CC2)c2ccccc21,13.2 nM (active),
C[C@@]12C(=O)OC(=O)[C@@]1(C)C1CCC2O1,3720 nM (active),
C=CC[C@@H]1C=C(C)C[C@H](C)C[C@H](OC)[C@H]2O[C@@](O)(C(=O)C(=O)N3CCCC[C@H]3C(=O)O[C@H](C(C)=C[C@@H]3CC[C@H](O)[C@H](OC)C3)[C@@H](C)[C@@H](O)CC1=O)[C@@H](C)C[C@@H]2OC,1320 nM (active),

# From PubChem BioAssay (NCATS)
